In the library only some 7.4% were active in any assay of this set; here they are far more common.
FLuc counter – counter-screen for miR-21 project: firefly luciferase inhibitors or activators. 360,000 tested, 6.9% active. AID 588342. purified FLuc, Km substrates, luminescence inhibition. Potency, µM (doses to about 57.5 µM), inactives show at the highest dose activity change, negative = inhibition, usual class: inhibitors;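 also: plate controls were vehicle for no effect and reference inhibitor for full effect; nearly all actives have a fitted effect of over 55% in size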
Target sequence (P08659 whole entry, looked up): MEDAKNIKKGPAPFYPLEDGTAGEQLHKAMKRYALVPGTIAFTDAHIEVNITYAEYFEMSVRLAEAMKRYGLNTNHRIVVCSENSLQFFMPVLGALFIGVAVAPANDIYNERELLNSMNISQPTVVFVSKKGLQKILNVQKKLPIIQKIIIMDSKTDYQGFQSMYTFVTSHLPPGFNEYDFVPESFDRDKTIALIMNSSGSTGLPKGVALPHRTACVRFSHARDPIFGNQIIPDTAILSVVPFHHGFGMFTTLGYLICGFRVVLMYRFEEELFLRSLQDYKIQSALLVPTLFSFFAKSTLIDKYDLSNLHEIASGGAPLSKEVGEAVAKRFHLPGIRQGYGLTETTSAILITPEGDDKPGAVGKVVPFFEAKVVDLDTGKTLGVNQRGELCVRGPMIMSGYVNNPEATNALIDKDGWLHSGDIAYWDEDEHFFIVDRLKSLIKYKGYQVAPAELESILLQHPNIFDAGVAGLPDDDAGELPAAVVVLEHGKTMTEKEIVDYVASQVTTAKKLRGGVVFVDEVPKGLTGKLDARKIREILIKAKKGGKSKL
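Biochemical qHTS of compounds, final roughly 60 µM downward over six points, against 10 nM purified firefly luciferase using Km concentrations of substrates (10 uM D-luciferin, 10 uM ATP) in Tris acetate pH 7.5 buffer; luminescence output.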
SMN2 splice enh – SMN2 splice variant enhancement. 210,000 tested, 2.8% active. HEK293 SMN2-luciferase splicing reporter, luminescence, 30-36 h. Potency, µM (series often up to 46.1 µM), for inactives: at the highest dose activity change, positive = activation, actives largely listed as activators; also: % of control where 0% means no effect; nearly all actives have a fitted effect of over 55% in size
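qHTS luciferase splicing reporter: luminescence rises when SMN2 exon 7 is included in transfected HEK293 cells. Compound exposure lasted 30-36 h at 37C, with 4.5 mM final sodium butyrate as control, followed by a ONE-Glo read.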
NPC1 prom act – activators of NPC1 promoter; Huh7 NPC1 promoter luciferase reporter, 24 h; Potency, µM (series often up to 9.22 µM), for the others: at the highest dose activation, usual class: activators; 320,000 tested, 2.4% active; also: % of control where 0% means no effect; nearly all actives have a fitted effect of over 60% in size
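Quantitative HTS used a cell-based reporter: Huh7 cells stably bearing the NPC1 promoter upstream of luciferase were treated with compounds for 24 h, and promoter activation was read as luminescence.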
Rab9 prom act – Rab9 promoter activation; Huh7 Rab9 promoter-luciferase reporter, luminescence, 24 h; 320,000 tested, 2.8% active; Potency, µM (highest dose often 9.22 µM), for inactives: top-dose activation, negative = inhibition, most hits filed as activators; also: % of control where 0% means no effect; nearly all actives have a fitted effect of over 60% in size
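Measured in stably transfected Huh7 cells bearing a Rab9 promoter–luciferase construct: 24 h compound treatment at 37 °C, followed by luminescence detection.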
ELG1 genotox – genotoxicity induction in ELG1-luciferase HEK293T cells; HEK293T ELG1-luciferase reporter, luminescence, 16 h; Potency, µM (highest dose often 46 µM), inactives show at the top dose activity change, positive = activation, actives largely listed as activators; 330,000 tested, 1.3% active; also: % of control where 0% means no effect; nearly all actives have a fitted effect of over 60% in size
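HEK293T cells expressing luciferase-tagged ELG1 were treated with compound or DMSO for 16 hr at 37°C. Luciferase activity was then read after 30 min with ONE-Glo at room temperature; rising signal flags genetic stress.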
Starred values were filed as active, the others as inactive; ? = inconclusive; nt = no result shown; [ ] = dose if it differs, or a comment. Calls follow the shape of the dose curve; as a rule, active = well fitted curve in the direction sought with a large enough effect; inconclusive = small, poorly fitted or top-dose-only effect, or another doubt; inactive = no such curve, though single readings can be large; an effect the other way counts as inactive or inconclusive. Potency is read from the fitted curve at half-maximal effect.

SMILES	FLuc counter	SMN2 splice enh	NPC1 prom act	Rab9 prom act	ELG1 genotox
O=C(/C=C/c1nc2ccccc2s1)N1CCCCCC1	15µM*	nt	3.2µM*	2µM*	?
CCCCCCCCNC(=O)/C(C#N)=C/c1ccc2c(c1)OCCO2	-1%	-29%	-1%	-7%	1%
O=C(/C=C/c1ccco1)Nc1sc2c(c1C(=O)O)CCC2	13µM*	28µM*	3.5µM*	?	2%
Cc1cccc2c1Oc1ccccc1[C@@H]2NC(=O)c1ccc([N+](=O)[O-])cc1	nt	-3%[9.22 µM]	nt	nt	nt
Cc1c(NC(=S)N/N=C/c2ccc(Br)cc2)c(=O)n(-c2ccccc2)n1C	2%	nt	-1%	-6%	0%
Cc1ccc2cccnc2c1	nt	3%	nt	nt	nt
Cc1ccc(Cl)cc1-n1c(CCC(=O)O)ccc1-c1cccs1	?	-5%	nt	nt	nt
Cc1ccc(-n2c(=O)c3ccccc3n(CC(=O)Nc3cccc(C(F)(F)F)c3)c2=O)cc1	-8%	-6%	nt	nt	nt
CC1CCN(c2nc(-c3ccc(C(C)(C)C)cc3)nc3ccccc23)CC1	5.4µM*	-1%	nt	nt	nt
Cc1cc(-c2ccc(F)cc2)nc2cc(C(N)=O)nn12	1%	-3%	-1%	-3%	-11%
Cc1ccnc(NC(=O)COc2ccc3c(c2)CCC3)c1	0.21µM*	nt	3.2µM*	2.5µM*	2.1µM*
CN(C)CCNc1ncnc2c1cnn2-c1cccc(Cl)c1	24µM*	nt	nt	nt	nt
CCOC(=O)c1sc(NC(=O)CSc2nccn2C)nc1C	?	nt	?	?	21µM*
Cc1cc(SCC(=O)c2ccccc2)nc(C)n1	12µM*	29%	3.5µM*	2.5µM*	?
COc1ccc(-c2cnn3c(N)c(S(=O)(=O)C(C)(C)C)cnc23)cc1	?	-11%	9%	9%	-4%
CSc1ccc(Cl)c(C(=O)Nc2ccc(Cl)cn2)c1	-10%	nt	-13%	-11%	-4%
CC1=NN(c2ccccc2)C(=O)/C1=C\c1cn(C)c2ccccc12	9.5µM*	-3%	-17%	2%	2%
CSC(=S)N/N=C/c1ccc(N(C)C)cc1	2.7µM*	28%	11%	23%	?
O=C(CCCc1ccccc1)Nc1cccc(C(=O)O)c1	0.38µM*	1.6µM*	0.32µM*	0.25µM*	0%
CCCCC(=O)Nc1nnc(SCc2cc(=O)n3cc(C)ccc3n2)s1	4%	nt	nt	nt	nt
CC(Nc1nc(-c2ccc3c(c2)NC(=O)CO3)cs1)c1ccccc1 (stereo not given)	?	-13%	21%	12%	-8%
O=C(Nc1ccccc1C(=O)O)c1ccc2ccccc2n1	6µM*	?	?	?	?
N#CCCn1c(=O)c(-c2ccccc2)nc2cnc(N3CCNCC3)nc21	nt	-14%	nt	nt	nt
Cc1ccc(NC(=O)CSCC(=O)NCc2ccco2)cc1	1%	nt	-8%	-4%	0%
CN1N=C2c3ccccc3CCC2C1c1ccc(F)cc1 (stereo not given)	?	nt	?	2.5µM*	17%
SMILES	FLuc counter	SMN2 splice enh	NPC1 prom act	Rab9 prom act	ELG1 genotox
CCOc1ccc(NC(=O)c2ccccc2OCC(=O)c2ccc(C)cc2)cc1	5.4µM*	14%	2%	5%	18%
O=C(/C=C/c1cccs1)Nc1ccc([N+](=O)[O-])cc1	?	?	23%	?	11%
O=C(Nc1cccnc1)c1sc2cccc(F)c2c1Cl	8.5µM*	?	?	?	-3%
CCCCCCCCNc1ncnc2ccccc12	-15%	-100%	-25%	-28%	0%
N#C/C(=N\Nc1ccc([N+](=O)[O-])cc1)C(=N)N1CCOCC1	?	nt	?	2.8µM*	?
Cc1ccc(N/N=C/c2ccc3c(c2)OCCO3)cc1Cl	24µM*	20µM*	12%	4%	?
CNS(=O)(=O)c1cccc(C(=O)OCC(=O)Nc2ccc(N3CCCCC3)cc2)c1	?	22%	4%	?	0%
O=C(O)c1cn(-c2ccccc2)nc1-c1ccc(F)cc1	?	nt	-2%	1%	0%[9.26 µM]
Cc1ccc(Nc2nc(-c3cccs3)cs2)nc1	0.24µM*	1.4µM*	0.45µM*	0.45µM*	0.52µM*
CC1CCCN(S(=O)(=O)c2ccc3c(c2)CCN3C(=O)CCC(=O)O)C1 (stereo not given)	5%	-9%	nt	nt	nt
COC(=O)c1ccccc1NC(=O)c1ccc2c(c1)CC(C)O2 (stereo not given)	17µM*	nt	28%	2.2µM*	5%
O=C(Cc1cccs1)Nc1nc2c(s1)CCCC2	17µM*	13µM*	?	2.8µM*	?
Cc1nc(N2CCOCC2)c2c(C(=O)N3CCN(c4ccccc4F)CC3)c(C)oc2n1	-5%	nt	nt	nt	nt
CCN1C(=O)c2cccc3c(NC(=O)c4ccc(S(=O)(=O)N5CCOCC5)cc4)ccc1c23	0%	?	-4%	-3%	?
CC(=O)c1sc(NC(=O)c2ccc(F)cc2)nc1-c1ccccc1	?	?	?	26%	?
Cc1ccc2nc(-c3ccc(Cl)c(NC(=O)c4cccnc4)c3)oc2c1	0.6µM*	-4%	nt	nt	nt
O=[N+]([O-])c1ccccc1N/N=C/c1ccccc1	?	nt	4µM*	?	?
Cn1cnc([N+](=O)[O-])c1[Se]c1nc(N)nc2c1ncn2[C@@H]1O[C@@H](CO)[C@H](O)[C@@H]1O	nt	6%[9.22 µM]	nt	nt	nt
CCOC(=O)c1c(C)[nH]c(C(=O)NNC(=O)c2ccccc2)c1C	6.7µM*	11µM*	0.56µM*	1.8µM*	?
O=C(c1cc(-c2ccc3c(c2)OCO3)on1)N1CCCCC1	0.85µM*	nt	0.32µM*	0.5µM*	0.12µM*
COc1ccc(/C=C/C(=O)C2C(=O)C=C(C)OC2=O)cc1O (stereo not given)	6µM*	12%	?	18%	?
COc1ccc(CNC(=O)CSc2nc(-c3ccc(OC)c(OC)c3)cc(C(F)(F)F)n2)cc1	-5%	-1%	nt	nt	nt
CC(N)(C(=O)O)c1cccc(CC(=O)O)c1 (stereo not given)	nt	0%	nt	nt	nt
O=C(Nc1ccc(-c2nnc(-c3ccccc3)o2)cc1)C(F)(F)F	?	nt	1.6µM*	1.3µM*	?
O=C(Nc1nnc(-c2ccccc2)s1)c1ccccc1O	4.3µM*	nt	1.8µM*	2.5µM*	2%
Cc1cc(=O)oc2cc(OCC3CC(c4ccc(Cl)cc4)=NO3)ccc12 (stereo not given)	?	5%	-2%	-7%	4%
CCOC(=O)C1=C(CS(=O)(=O)c2ccc(F)cc2)NC(=O)NC1c1ccc(OCC)c(OC)c1 (stereo not given)	-5%	-4%	nt	nt	nt
COc1ccc(/C=C2/SC(=O)N(CCC(=O)Nc3ccccc3)C2=O)cc1OC	5%	-27%	-1%	5%	?

Screening data deposited in PubChem BioAssay by National Center for Advancing Translational Sciences (NCATS).
